Results reported in the supplement of paper PMC4466140.

target: AgAbp1; experiment: SPOT peptide array binding signal intensity (averaged, normalized) (arbitrary units (background-subtracted, floor 0; scale differs between SH3 domains)); higher = stronger binding of the SH3 domain to the peptide
Procedure, shortened: (§1)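 Binding signal refers to normalized, background-subtracted spot intensity averaged over replicates, expressed in arbitrary units that differ between domains. GST-fused SH3 domains from four yeast species were incubated at 10 μg/ml overnight at 4°C on cellulose membranes of synthetic 15-mer peptides with cysteines replaced by serines. Bound protein was detected with anti-GST antibody, an HRP anti-mouse secondary and luminol, and quantified with Genespotter.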

Binder | SPOT peptide array binding signal intensity
EQEEIAPSLPSRNSI | 6

target: AgBbc1; experiment: as above
Procedure, shortened: as §1

Binder | SPOT peptide array binding signal intensity
EQEEIAPSLPSRNSI | ≤ 0

target: AgBem1-D1; experiment: as above
Procedure, shortened: as §1

Binder | SPOT peptide array binding signal intensity
EQEEIAPSLPSRNSI | ≤ 0

target: AgBzz1-D1; experiment: as above
Procedure, shortened: as §1

Binder | SPOT peptide array binding signal intensity
EQEEIAPSLPSRNSI | 10.5

target: AgBzz1-D2; experiment: as above
Procedure, shortened: as §1

Binder | SPOT peptide array binding signal intensity
EQEEIAPSLPSRNSI | 1

target: AgCyk3; experiment: as above
Procedure, shortened: as §1

Binder | SPOT peptide array binding signal intensity
EQEEIAPSLPSRNSI | ≤ 0

target: AgFus1; experiment: as above
Procedure, shortened: as §1

Binder | SPOT peptide array binding signal intensity
EQEEIAPSLPSRNSI | ≤ 0

target: AgHof1; experiment: as above
Procedure, shortened: as §1

Binder | SPOT peptide array binding signal intensity
EQEEIAPSLPSRNSI | 4.25

target: AgHse1; experiment: as above
Procedure, shortened: as §1

Binder | SPOT peptide array binding signal intensity
EQEEIAPSLPSRNSI | ≤ 0

target: AgLsb1; experiment: as above
Procedure, shortened: as §1

Binder | SPOT peptide array binding signal intensity
EQEEIAPSLPSRNSI | 17.5

target: AgLsb4; experiment: as above
Procedure, shortened: as §1

Binder | SPOT peptide array binding signal intensity
EQEEIAPSLPSRNSI | 1050

target: AgMyo5; experiment: as above
Procedure, shortened: as §1

Binder | SPOT peptide array binding signal intensity
EQEEIAPSLPSRNSI | ≤ 0

target: AgNbp2; experiment: as above
Procedure, shortened: as §1

Binder | SPOT peptide array binding signal intensity
EQEEIAPSLPSRNSI | 10

target: AgRvs167; experiment: as above
Procedure, shortened: as §1

Binder | SPOT peptide array binding signal intensity
EQEEIAPSLPSRNSI | 3

target: AgSho1; experiment: as above
Procedure, shortened: as §1

Binder | SPOT peptide array binding signal intensity
EQEEIAPSLPSRNSI | ≤ 0

target: AgSla1-D1-D2; experiment: as above
Procedure, shortened: as §1

Binder | SPOT peptide array binding signal intensity
EQEEIAPSLPSRNSI | ≤ 0

target: AgSla1-D3; experiment: as above
Procedure, shortened: as §1

Binder | SPOT peptide array binding signal intensity
EQEEIAPSLPSRNSI | ≤ 0

target: CaAbp1-D1; experiment: as above
Procedure, shortened: as §1

Binder | SPOT peptide array binding signal intensity
EQEEIAPSLPSRNSI | ≤ 0

target: CaAbp1-D2; experiment: as above
Procedure, shortened: as §1

Binder | SPOT peptide array binding signal intensity
EQEEIAPSLPSRNSI | 7.5

target: CaBbc1; experiment: as above
Procedure, shortened: as §1

Binder | SPOT peptide array binding signal intensity
EQEEIAPSLPSRNSI | 5.5

target: CaBem1-D1; experiment: as above
Procedure, shortened: as §1

Binder | SPOT peptide array binding signal intensity
EQEEIAPSLPSRNSI | 2

target: CaBzz1-D1; experiment: as above
Procedure, shortened: as §1

Binder | SPOT peptide array binding signal intensity
EQEEIAPSLPSRNSI | ≤ 0

target: CaBzz1-D2; experiment: as above
Procedure, shortened: as §1

Binder | SPOT peptide array binding signal intensity
EQEEIAPSLPSRNSI | ≤ 0

target: CaCyk3; experiment: as above
Procedure, shortened: as §1

Binder | SPOT peptide array binding signal intensity
EQEEIAPSLPSRNSI | 1

target: CaFus1; experiment: as above
Procedure, shortened: as §1

Binder | SPOT peptide array binding signal intensity
EQEEIAPSLPSRNSI | 22

target: CaHof1; experiment: as above
Procedure, shortened: as §1

Binder | SPOT peptide array binding signal intensity
EQEEIAPSLPSRNSI | 1

target: CaHse1; experiment: as above
Procedure, shortened: as §1

Binder | SPOT peptide array binding signal intensity
EQEEIAPSLPSRNSI | 4

target: CaLsb1; experiment: as above
Procedure, shortened: as §1

Binder | SPOT peptide array binding signal intensity
EQEEIAPSLPSRNSI | 0.5

target: CaLsb4; experiment: as above
Procedure, shortened: as §1

Binder | SPOT peptide array binding signal intensity
EQEEIAPSLPSRNSI | 5990

target: CaMyo5; experiment: as above
Procedure, shortened: as §1

Binder | SPOT peptide array binding signal intensity
EQEEIAPSLPSRNSI | ≤ 0

target: CaNbp2; experiment: as above
Procedure, shortened: as §1

Binder | SPOT peptide array binding signal intensity
EQEEIAPSLPSRNSI | ≤ 0

target: CaRvs167; experiment: as above
Procedure, shortened: as §1

Binder | SPOT peptide array binding signal intensity
EQEEIAPSLPSRNSI | 43.8

target: CaRvs167-3; experiment: as above
Procedure, shortened: as §1

Binder | SPOT peptide array binding signal intensity
EQEEIAPSLPSRNSI | 1

target: CaSho1; experiment: as above
Procedure, shortened: as §1

Binder | SPOT peptide array binding signal intensity
EQEEIAPSLPSRNSI | ≤ 0

target: CaSla1-D1-D2; experiment: as above
Procedure, shortened: as §1

Binder | SPOT peptide array binding signal intensity
EQEEIAPSLPSRNSI | ≤ 0

target: CaSla1-D3; experiment: as above
Procedure, shortened: as §1

Binder | SPOT peptide array binding signal intensity
EQEEIAPSLPSRNSI | ≤ 0

target: ScAbp1; experiment: as above
Procedure, shortened: as §1

Binder | SPOT peptide array binding signal intensity
EQEEIAPSLPSRNSI | 14.5
